High-throughput results: PubChem, National Center for Advancing Translational Sciences (NCATS)
Lassa entry inh: qHTS for Inhibitors of binding or entry into cells for Lassa Virus. AID 540256, 2011. Potency, µM (series often up to 37.9 µM), inactives show at the top dose activity change, negative = inhibition, most hits filed as inhibitors. 300,000 compounds, 1.2% hits. Lassa virus pseudotype entry inhibition, cell reporter; calls by dose curve; tested in HEK293 cells; note: potency is the fitted concentration of half-maximal effect; nearly all actives have a fitted effect of over 50% in size
VACV mCherry inh: qHTS for Stage-Specific Inhibitors of Vaccinia Orthopoxvirus: mCherry Reporter Primary qHTS. Vaccinia virus mCherry reporter infection, fluorescence. Potency, µM (titrated, usually from 36.5 µM), without a hit: at the top dose activity change, negative = inhibition, hits mostly inhibitors. 310,000 compounds, 0.63% hits; calls by dose curve; tested in A549 cells; note: potency is the fitted concentration of half-maximal effect; nearly all actives have a fitted effect of over 35% in size
FMDV antiviral: High Throughput Screening for Foot and Mouth Disease Virus Antivirals. Potency, µM (top dose mostly 57.9 µM), for the others: at the highest dose activity change, negative = inhibition, actives largely listed as inhibitors. FMDV antiviral cell-based qHTS. 410,000 compounds, 1.2% hits; calls by dose curve; tested in HEK293T cells; note: read-out not given here; potency is the fitted concentration of half-maximal effect; nearly all actives have a fitted effect of over 45% in size
Vaccinia Venus: qHTS for Stage-Specific Inhibitors of Vaccinia Orthopoxvirus: Venus Reporter Primary qHTS; Vaccinia virus Venus reporter expression, fluorescence; Potency, µM (series often up to 36.5 µM), without a hit: at the highest dose activity change, negative = inhibition, most hits filed as inhibitors; 330,000 compounds, 0.46% hits; calls by dose curve; tested in A549 cells; note: potency is the fitted concentration of half-maximal effect; nearly all actives have a fitted effect of over 30% in size
MARV entry inh: qHTS for inhibitors of binding or entry into cells for Marburg Virus; Marburg virus pseudotyped entry inhibition, cell reporter; Potency, µM (doses to about 37.8 µM), inactives show at the highest dose activity change, negative = inhibition, actives largely listed as inhibitors; 300,000 compounds, 1.8% hits; calls by dose curve; tested in HEK293 cells; note: potency is the fitted concentration of half-maximal effect
HCMV inh: qHTS Assay for inhibitors of the human cytomegalovirus (HCMV) | HFF cells, HCMV-luciferase reporter, 72 h; active compounds read low | activity change, negative = inhibition, % at 57.5 µM | 410,000 compounds, 4.5% hits | AID 1259415, 2018; in the data active = activity change below about -60%; inconclusive = no clear call, values can overlap the other calls; inactive = above about -39%
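Two compound doses tested in HFFs infected with HCMV-luciferase, MOI 1 PFU/cell, 72 h at 37C. Lysate luminescence read with OneGlo; data normalized against buffer-only and 10uM Salinomycin inhibitor controls.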
* hit, by the source's call; i = inactive; u = inconclusive; x = no result shown; [ ] = remark or other dose. Hits are enriched below; roughly 6.5% of the tested compounds scored in any of these assays. % is set by controls: 0 for no effect and ±100 for the full control effect.

SMILES	Lassa entry inh	VACV mCherry inh	FMDV antiviral	Vaccinia Venus	MARV entry inh	HCMV inh
Cn1c(-c2cccnc2)cc2cnc(Nc3ccc4c(c3)OCCO4)cc21	x	x	x	x	x	43.0
O=C(N/N=C/c1sc2ccccc2c1O)c1cccc2ccccc12	u	u	27.7%	u	14.1µM*	-104.2*
COCC(=O)Nc1cc(C(=O)N2CCc3sccc3C2)c2c(c1)nc(-c1ccncc1)n2C	x	-14.5%	0.9%	-11.4%	x	x
CC(C)(C)C(=O)Nc1ccc(-c2nc3ccccc3s2)cc1	u	-7.8%	4.47µM*	-7.4%	u	-103.1*
O=C(CSc1nnc(NC(=O)c2ccc3c(c2)OCO3)s1)NCc1ccco1	u	-12.1%	-33.4%	-9.9%	7.08µM*	14.0
Cc1c(O)ccc(/C=N/Nc2nc(-c3cccnc3)nc3ccccc23)c1O	x	-29.4%	41.9%	-16.7%	x	-75.2*
CCOC(=O)c1cc(-c2ccc(F)cc2)n(CCC(=O)Nc2cc(OC)cc(OC)c2)c1C	-8.1%[46.1 µM]	-4.3%	0.0%	-19.0%	x	0.0
C(=C\c1ccccc1)/CN1CCN(C(c2cc3ccccc3o2)c2nnnn2Cc2ccccc2)CC1 (stereo not given)	x	11.8%	5.2%	-12.3%	x	0.1
CC(=O)N1CCCC1c1nc2ccccc2n1Cc1cccc(Cl)c1 (stereo not given)	-1.1%[46.1 µM]	-11.3%	-30.5%	-0.4%	-2.5%[46.1 µM]	5.8
Cc1ccc(C)c(Cn2c(=O)n(Cc3ccccc3)c(=O)c3c2c2cc(C)ccc2n3C)c1	10.6%[46.1 µM]	-9.2%	-16.7%	-0.5%	x	-36.8
CC(=O)c1ccc(NC(=O)Cn2c(=O)c3cccn3c3ccccc32)cc1	1.78µM*	0.4%	-8.3%	-2.8%	x	u
CC1(c2ccccc2)NC(=O)N(CC(=O)NCCC2=CCCCC2)C1=O (stereo not given)	21.0%	-15.7%	8.4%	-4.3%	12.6%	-69.3*
O=S(=O)(Cc1cc(Cl)nc(-c2ccccc2)n1)c1ccccc1	-0.3%	i	3.3%	-9.4%	u	-35.9
O=C(Nc1ccccc1)Nc1ccc(Br)cc1F	u	i	47.9%	-2.2%	-9.3%	-16.2
COc1cc(-c2nnc(COc3ccc4ccccc4c3)o2)cc(OC)c1OC	u	-20.9%	0.0%	-19.5%	-7.8%	-107.4*
COc1ccccc1CNC(=O)CN1N=C(c2ccccc2)CCC1=O	-3.5%[46.1 µM]	-13.8%	0.0%	-6.7%	x	-3.7
C[C@@H]1CNC(=O)c2c(C(=O)Nc3ccc(CNC(=O)OC(C)(C)C)cc3)ncn21	x	u	u	u	x	-65.5*
COC(=O)c1ccc(/C=N/Nc2nc(-c3ccccc3)cs2)cc1	-3.1%	i	-13.2%	-13.5%	11.5%	95.2
Cc1nn(CCC(=O)NCc2ccc(Cl)cc2)c(=O)c2nn(-c3ccccc3)c(C)c12	-17.2%[46.1 µM]	-18.2%	u	-17.1%	x	2.1
NC(=S)N=Nc1c(O)n(CCCl)c2ccc(Br)cc12	-14.5%	u	-17.5%	u	-21.3%	-23.2
O=C(NCC1Cc2cccc(-c3nccs3)c2O1)c1ccnc(Cl)c1 (stereo not given)	x	-9.6%	9.8%	-24.9%	x	x
[O-]/[N+](=C/c1ccc(F)cc1)c1ccccc1	-12.9%	x	0.0%	x	2.9%	-79.9*
CC(=O)Oc1ccc(C23c4ccccc4C2(OC(C)=O)c2cc(OC(C)=O)ccc23)cc1 (stereo not given)	u	-16.7%	u	23.6%	u	-70.0*
CC(C)OCc1cc(CN2CCN(c3cccc(C(F)(F)F)c3)CC2)c(O)c2ncccc12	u	3.98µM*	-25.0%	-27.1%[7.34 µM]	u	-98.4*
CCN(CC)c1nc2c(c(=O)n(C)c(=O)n2C)n1CCCc1ccccc1	x	x	-26.4%	x	x	-9.2
SMILES	Lassa entry inh	VACV mCherry inh	FMDV antiviral	Vaccinia Venus	MARV entry inh	HCMV inh
COc1ccc(-c2nc(CS(=O)CC(=O)NCCc3ccccc3)c(C)o2)cc1OC (stereo not given)	-2.2%[46.1 µM]	-3.5%	21.9%	-8.2%	7.5%[46.1 µM]	6.7
O=C(CCc1ccc(F)c(F)c1)NC1CCCN(Cc2ccc(Cl)cc2)C1 (stereo not given)	-20.4%[46.1 µM]	-3.3%	-18.1%	-8.3%	11.2µM*	-8.1
COCCCNC(=O)c1ccc(C(=O)NCCCOC)cc1	27.5%[14.3 µM]	-10.4%	-2.9%	-3.3%	12.3%	20.3
CCN(C(=O)/C=C/c1ccc2c(c1)OCO2)c1ccccc1	0.1%	i	9.7%	-21.5%	23.2%	-70.6*
CC(=O)c1cc(C)c(OC(=O)c2ccccc2)c(C)c1	u	-8.0%	u	-23.2%	-8.2%	-3.7
CCc1ccc(-n2nnc(-c3nc(-c4ccc(C)cc4)no3)c2N)cc1	0.7%[46.1 µM]	-8.1%[7.34 µM]	7.1%	-4.7%[7.34 µM]	x	56.9
CCOC(=O)[C@]12Cc3cc(Cl)ccc3[C@H]1N(C1CCCCC1)C(=O)c1ccccc12	x	u	4.47µM*	u	x	x
COc1cc(-c2nnc(-c3ccccc3)o2)cc(OC)c1OC	u	-1.1%	-16.3%	-17.6%	u	26.5
c1ccc(CN2CCC(Nc3nc(-c4cccnc4)nc4ccccc34)CC2)cc1	u	u	0.0%	12.6µM*	10µM*	-63.5*
FC(F)(F)c1cccc(CNC(=S)Nc2ccccc2)c1	0.2%	i	17.6%	-7.7%	-16.9%[46.1 µM]	-71.6*
CC(=O)Oc1ccc(C(=O)Nc2ccccc2NC(=O)c2ccc(OC(C)=O)cc2)cc1	x	x	-21.9%	x	x	-8.0
CCCNc1nc2c(c(=O)n(C)c(=O)n2C)n1CCc1ccccc1	u	x	14.1µM*	x	u	-64.7*
COc1ccc(C(C)(C)C)cc1S(=O)(=O)n1ccnc1C	u	-8.6%	46.5%	4.9%	-2.9%	-69.7*
O=C(Nc1ccccc1)c1nc2ccccc2s1	11.2µM*	i	-1.2%	-9.3%	u	161.1
O=C(Nc1ccc(Cl)cc1Cl)[C@@H]1CC=C[C@@H]2CCN(C3CCCCC3)C(=O)[C@@H]21	x	-1.3%	x	-7.4%	x	x
COc1cccc(NC(=O)Nc2cc(Cl)ccc2C)c1	-28.6%	i	-19.8%	-25.1%	u	-60.4*
CCOC(=O)N1CCN(C(=O)c2ccc3c(=O)n(Cc4ccc(Cl)cc4)c(=S)[nH]c3c2)CC1	-6.9%	u	u	-30.6%	u	-36.4
COc1ccc(C(=O)Nc2ccc3nc4n(c(=O)c3c2)CCCCC4)cc1OC	1.0%[46.1 µM]	-9.1%	-16.2%	-7.4%	27.9%[46.1 µM]	4.0
Cc1nc2ccc(S(=O)(=O)NC(C(=O)NCc3ccco3)C(C)C)cc2s1 (stereo not given)	x	-6.1%	-16.7%	2.3%	x	-64.5*
Cc1ccc2nc(NC(=O)CSc3nccn3Cc3ccc(Cl)cc3)sc2c1	9.5%[46.1 µM]	-9.1%	16.9%	-18.8%	x	-10.7
Cc1ccccc1Nc1c(-c2ccccn2)nc2ccccn12	x	x	u	x	x	-97.8*
